High-throughput results from PubChem.
DAX1 inh: DAX1 (NR0B1) inhibitors on StAR promoter, primary screen, cell-based, luminescence, SF-1 (NR5A1), full-length DAX-1; HEK293T StAR-luciferase reporter, SF-1/DAX-1 repression relief; inhibition, % at 6.8 µM; 370,000 tested, 1.1% active;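 active means inhibition above the mean over all tested compounds plus 3 SD, cut at about 3.6% in these data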;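 further: 0% = DAX-1 cells with DMSO and 100% = cells lacking DAX-1 with DMSO; higher inhibition means more luminescence from relief of DAX-1 repression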
ssDAF-12 act: S. stercoralis DAF-12 nuclear receptor activators, primary screen, cell-based, luminescence, HEK293, GRIP1 co-expression, lit1-tk-luc | Nuclear hormone receptor DAF-12 (Strongyloides stercoralis) | HEK293 ssDAF-12/GRIP1 lit1-tk-luc reporter; % of 3 µM dafachronic acid response | activation, % at 6.8 µM | 370,000 tested, 1% active;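 active means activation above the mean over all tested compounds plus 3 SD, cut at about 0.9% in these data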;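 further: 0% = DMSO-only wells and 100% = 3 µM delta7-dafachronic acid wells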
SMARCA2 act: SMARCA2 (BRM) function activators, primary screen, cell-based, luminescence, high throughput | AID 652017, 2013 | activation, % at 9.1 µM | 370,000 tested, 1% active | MG213 cells, MMTV-luciferase reporter, dexamethasone, overnight; in the data active means activation above about 7.8%;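 further: 0% = vehicle wells and 100% = reference activator wells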
hcDAF12 agonist: H. contortus DAF-12 nuclear receptor activators, primary screen, cell-based, luminescence, HEK293, lit1-tk-luc reporter. HEK293 hcDAF-12 lit1-tk-luc reporter; 0% DMSO, 100% Δ7-dafachronic acid. activation, % at 6.8 µM. 370,000 tested, 1.4% active;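 active means activation above the mean of all tested compounds plus 3 SD, cut at about 5.5% in these data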;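 further: 100% = response to 3 µM Δ7-dafachronic acid high control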
hgDAF12 agonist: H. glycines DAF-12 receptor agonists, primary screen, cell-based, luminescence, HEK293, GAL4 fusion, UAS-luciferase. HEK293 GAL4-hgDAF12 UAS-luciferase reporter, agonist luminescence; normalized to butyrate control. activation, % at 6.8 µM. 370,000 tested, 1.8% active;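 active means activation above a cutoff set at the mean of all screened compounds plus 3 SD, cut at about 10% in these data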;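 further: 0% = DMSO wells and 100% = sodium butyrate wells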
DAX1 inh confirm: DAX1 (NR0B1) inhibitors relieving SF-1 repression, confirmation, cell-based, luminescence, HEK293T, full-length DAX-1, SF-1 activated StAR promoter | shares compounds with DAX1 inh | HEK293T StAR-promoter luciferase reporter, SF-1/DAX-1 repression | inhibition, % at 6.8 µM | 2,400 tested, 87% active | AID 652134, 2013;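 active means inhibition above the average of every tested compound plus 3 SD, cut at about 3.8% in these data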;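 further: 0% = DAX-1 cells with DMSO and 100% = no DAX-1 control cells with DMSO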
Target sequence (P51843 whole entry, looked up): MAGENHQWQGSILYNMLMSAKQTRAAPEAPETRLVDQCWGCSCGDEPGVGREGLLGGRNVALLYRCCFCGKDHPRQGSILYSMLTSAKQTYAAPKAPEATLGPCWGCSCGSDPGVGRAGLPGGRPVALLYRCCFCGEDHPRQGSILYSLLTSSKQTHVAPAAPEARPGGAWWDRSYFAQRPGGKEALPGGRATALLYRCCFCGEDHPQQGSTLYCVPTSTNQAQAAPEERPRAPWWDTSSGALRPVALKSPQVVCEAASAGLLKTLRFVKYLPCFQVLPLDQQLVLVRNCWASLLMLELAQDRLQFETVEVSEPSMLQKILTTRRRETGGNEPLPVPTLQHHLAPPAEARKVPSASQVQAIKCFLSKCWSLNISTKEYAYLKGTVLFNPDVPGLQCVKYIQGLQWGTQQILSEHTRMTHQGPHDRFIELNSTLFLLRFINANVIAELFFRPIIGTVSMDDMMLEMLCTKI
SF1 AF2mut Luc: StAR reporter signal changes without DAX1, counter-screen for DAX1 inhibitor project, cell-based, luminescence, AF-2 mutant SF-1, transactivation; shares compounds with DAX1 inh; HEK293 StAR-luciferase, SF-1 AF2 mutant; inhibition, % at 6.8 µM; 2,400 tested, 78% active; AID 652136, 2013;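 active means inhibition above the mean of all tested compounds plus 3 SD, cut at about 3% in these data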;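 further: 0% = DAX-1 transfected cells with DMSO and 100% = cells without DAX-1 with DMSO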
* hit, by the source's call; nt = no result given. Sampled rows, rich in hits. Any-hit rate of the full collection: about 4.2%.

SMILES	DAX1 inh	ssDAF-12 act	SMARCA2 act	hcDAF12 agonist	hgDAF12 agonist	DAX1 inh confirm	SF1 AF2mut Luc
O=S(=O)(c1ccc(Cl)c(NC(=S)Nc2cccc(O)c2)c1)N1CCOCC1	0	-1	2	-1	-1	nt	nt
O=C(Nc1ccc(Br)cc1)NC1CCCCCCC1	5.1*	0	5	1	11*	9.1*	6.0*
Cc1ccc(S(=O)(=O)N(Cc2ccccc2F)C(=O)N2CCN(C)CC2)cc1	5.0*	-1	-4	0	1	2	1
O=C1c2ccccc2C(c2nnnn2Cc2ccccc2)N1CCc1ccccc1F (stereo unspecified)	9.2*	0	5	5	11*	-4	-1
O=S(=O)(Nc1cccc(-c2ccc(N3CCCCCC3)nn2)c1)c1cccc(F)c1	4.6*	0	6	1	5	6.9*	4.4*
Cc1ccc2nc(-c3ccc(C#N)cc3)c(Cc3cccc(Cl)c3)n2c1	1	-1	3	0	2	nt	nt
O=C(Nc1cccc(-c2ccc(N3CCOCC3)nn2)c1)c1ccccc1	4.7*	-1	8	2	6	3	2
O=C(COc1ccccc1)Nc1cccc(-c2ccc(N3CCOCC3)nn2)c1	7.9*	0	4	3	13*	5.3*	2
CCOC(=O)CNC(=O)N(C)[C@H]1C[C@H]2c3[nH]c4c(-c5ccccc5)cccc4c3CCN2C(=O)[C@H]1[C@H](C)O	-1	-1	-3	-2	5	nt	nt
CC1CCc2c(sc(NC(=O)COC(=O)C3CCCO3)c2C#N)C1 (stereo unspecified)	0	-1	-3	0	3	nt	nt
CCOC(=O)c1sc(=NC(=O)c2ccc(F)cc2)n(C)c1C	6.8*	0	3	6.0*	7	15*	7.4*
Cc1ccc(-c2cnc(C(O)c3ccc(Cl)c(Cl)c3)[nH]2)cc1 (stereo unspecified)	1	-1	0	0	-1	nt	nt
CC(C)(C)c1ccc(C(=O)NC(=S)NNC(=O)COc2ccccc2)cc1	12*	0	1	2	11*	2	2
O=C(CSc1nnc(-c2ccccc2)n1-c1ccc(Cl)cc1)Nc1ccc2cn[nH]c2c1	-1	-2	5	-2	-1	nt	nt
CC(C)CCn1c(=O)c2sccc2n2c(CCCC(=O)N3CCC(N4CCCCC4)CC3)nnc12	4.7*	-1	-4	2	0	4.6*	4.1*
O=S(=O)(c1ccc(C(F)(F)F)cc1)N1CCCc2nc(-c3ccc(F)cc3)ccc21	0	-1	-2	3	4	nt	nt
Cc1ccc(-c2c(C)sc(=NC(=O)c3ccco3)n2C)cc1	5.2*	0	2	2	9	6.8*	3.0*
CCOC(=O)c1ccc(NC(=O)N2CCCCCC2)cc1	5.0*	0	5	3	8	14*	8.0*
C/C(=N/NC(=O)c1ccncc1)c1ccc(NC(=O)c2ccc(Cl)cc2Cl)cc1	5.3*	0	4	2	6	3	0
Cc1noc(C)c1C(=O)Nc1nc2ccc(Cl)cc2s1	5.5*	0	0	-1	3	2	3
CCn1cc(CCC(=O)Nc2ccc(Oc3cccnc3)cc2)c2ccccc21	-1	-1	-1	-2	0	nt	nt
O=C(N/N=C/C(Br)=C/c1ccccc1)NC1CCCCC1	0	-1	4	1	2	nt	nt
CC[C@@]1(C(=O)OC)N[C@H](CN(C)C(=O)Nc2ccc(C(F)(F)F)cc2)[C@@H]2C(=O)N(Cc3ccccc3)C(=O)[C@@H]21	5.3*	2.5*	0	0	2	1	1
COc1cccc(-c2csc(NC(=O)C3CC3)n2)c1	5.2*	-1	3	5	12*	7.0*	5.8*
COc1ccc(Nc2ncnc3sccc23)cc1	1	0	7	2	9	nt	nt
SMILES	DAX1 inh	ssDAF-12 act	SMARCA2 act	hcDAF12 agonist	hgDAF12 agonist	DAX1 inh confirm	SF1 AF2mut Luc
CC(C)C[C@@H](CN1CCCC1CN1C(=S)NC[C@@H]1Cc1ccc(O)cc1)N1C[C@H](Cc2ccc(O)cc2)N(CC2CCCCCC2)C1=S (stereo partly specified)	6.3*	-2	3	0	3	1	1
Cc1ccc(S(=O)(=O)Nc2cccc(C(=O)NCC3(N4CCCCC4)CCCCC3)c2)cc1F	6.2*	-1	0	1	-1	4.6*	3.8*
Cc1c(NC(=S)NC(=O)c2cc3ccccc3o2)cccc1C(=O)O	6.8*	0	0	3	4	6.6*	5.8*
NC(=NCCc1c[nH]c2ccccc12)NC(=O)OCc1ccccc1	-1	-1	-2	-1	-3	nt	nt
N/C(=N\OC(=O)CSc1ccccc1)c1ccccn1	7.0*	0	5	1	10	5.3*	4.7*
CCOC(=O)C(C)Sc1nc(-c2cccs2)ccc1C#N (stereo unspecified)	0	-1	-4	1	3	nt	nt
O=C1CSC(=S)N1N=Cc1c[nH]c2ccc(Br)cc12	0	0	0	1	4	nt	nt
Nc1[nH]c(C(=O)c2ccccc2)c(-c2ccccc2Br)c1C(=O)c1ccccc1	0	0	-3	-1	0	nt	nt
O=C(NCCc1ccccc1F)c1cc2ccccn2n1	5.0*	1	6	4	13*	16*	5.2*
CC(=O)Oc1oc(-c2ccccc2)nc1C=Nc1ccccc1	0	-1	3	2	3	nt	nt
CCOc1cc(N2CCOCC2)c(OCC)cc1NC(=O)Cn1nc(C)c([N+](=O)[O-])c1C	4.7*	-1	-3	-2	2	2	1
CC(C)CCCCCCCCc1cccc(O)c1C(=O)O	0	-1	0	-2	-2	nt	nt
CCOC(=O)Cc1c(C)c2c(C)[nH]nc2oc1=O	5.4*	-1	0	-1	2	-1	0
COc1cccc(C(=O)N[C@@H](CC(C)C)C(=O)N2CCC[C@H]2C(=O)NCc2ccccc2)c1	-1	-1	0	0	4	nt	nt
